Measurements from PubChem BioAssay (NCI).
This is part of a sample that, as a whole, favours compounds with a hit. Of some 83,000 tested, about 20% had one in any assay.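 Interpretation: 100, growth as untreated; towards 0, rising growth inhibition; 0, no net growth; 0 to -100, cell death. Compounds scoring below 10 were considered active.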 Values without a mark were called inactive. Activity calls are given as the source filed them.

Assays:
Test in all cases: NCI-60 one-dose screen, 48 h (100 = growth as untreated, 0 = no growth, -100 = all killed)
Details in all cases: 10 µM unless noted
SK-MEL-2 melanoma = test system: SK-MEL-2 melanoma
EKVX NSCLC = test system: EKVX NSCLC
SN12C renal = test system: SN12C renal
UO-31 renal = test system: UO-31 renal
TK-10 renal = test system: TK-10 renal
ACHN renal = test system: ACHN renal
CAKI-1 renal = test system: CAKI-1 renal
A498 renal = test system: A498 renal
CCRF-CEM leukemia = test system: CCRF-CEM leukemia
MOLT-4 leukemia = test system: MOLT-4 leukemia
SR leukemia = test system: SR leukemia
OVCAR-8 ovarian = test system: OVCAR-8 ovarian
OVCAR-5 ovarian = test system: OVCAR-5 ovarian
OVCAR-4 ovarian = test system: OVCAR-4 ovarian
SK-OV-3 ovarian = test system: SK-OV-3 ovarian
IGROV1 ovarian = test system: IGROV1 ovarian
OVCAR-3 ovarian = test system: OVCAR-3 ovarian
HS 578T breast = test system: HS 578T breast
NCI/ADR-RES ovarian = test system: NCI/ADR-RES ovarian

Row | Compound | growth (SK-MEL-2 melanoma) | growth (EKVX NSCLC) | growth (SN12C renal) | growth (UO-31 renal) | growth (TK-10 renal) | growth (ACHN renal) | growth (CAKI-1 renal) | growth (A498 renal) | growth (CCRF-CEM leukemia) | growth (MOLT-4 leukemia) | growth (SR leukemia) [%] | growth (OVCAR-8 ovarian) | growth (OVCAR-5 ovarian) | growth (OVCAR-4 ovarian) | growth (SK-OV-3 ovarian) | growth (IGROV1 ovarian) | growth (OVCAR-3 ovarian) | growth (HS 578T breast) | growth (NCI/ADR-RES ovarian)
1 | COc1ccc2[nH]cc(C3(c4c[nH]c5ccc(OC)cc45)C(=O)Nc4ccc(F)cc43)c2c1 | 98.3% | 37% | 106% | 62% | 125% | 86.7% | 40.8% | 60.8% | 15.4% | 1.29% (active) | 11.8 | 94.4% | 94.1% | 86.7% | 94.5% | 74.2% | 86.6% | 73.4% | 94%
2 | CC(=O)N1N=C(C2C(=O)N(C)C(=O)N(C)C2=O)CC1c1ccccc1C(=O)O (centres undefined) | 102% | 105% | 101% | 87.4% | 97.6% | 98.9% | 94.8% | 91.7% | 94.6% | 97.1% | 93 | 103% | 104% | 113% | 94.8% | 112% | 109% | 92.1% | 105%
3 | c1csc(-c2cnc3nonc3n2)c1 | 105% | 101% | 86.7% | 66.5% | 128% | 85.7% | 90.3% | 88.1% | 79.7% | 78.9% | 39.3 | 79.2% | 107% | 89.5% | 92.7% | 76.9% | 84.2% | 92.5% | 95%
4 | COc1cc(-c2nn(C(=O)NCCN3CCN(C)CC3)cc2-c2ccncc2)ccc1Cl | 89.5% | 46.9% | 82.4% | 54% | 20.5% | 69.5% | 79.7% | 65.8% | 88.8% | 77.4% | 77.5 | 24.5% | 84.6% | 78% | 55.1% | 75% | 97.2% | 76.9% | 82.4%
5 | CCCCCCCC/C=C/CCCCCCCC1=NC(C)(C)CN1c1ccccc1 | 92.6% | 105% | 95.5% | 61.7% | 118% | 101% | 90.1% | 105% | 64.2% | 85.7% | 71.8 | 87.3% | 113% | 80.2% | 99.1% | 101% | 90.8% | 89.5% | 98.1%
6 | O=C(CSc1nnc(Cc2ccccc2Nc2c(Cl)cccc2Cl)n1-c1ccccc1)N1N=C(c2ccc3ccccc3c2)CC1c1ccc(Cl)cc1 (centres undefined) | 103% | 93.5% | 96.6% | 80% | 95.5% | 109% | 92.7% | 102% | 113% | 98.4% | 97.2 | 107% | 99.8% | 88.7% | 93.8% | 89.5% | 104% | 111% | 101%
7 | CCCCOc1nc2ccccc2cc1/C=C/c1cc(/C=C/c2cc3ccccc3nc2OCCCC)n(-c2ccccc2)n1 | 101% | 105% | 95.3% | 75.2% | 119% | 103% | 88.3% | 95.9% | 101% | 99% | 98.7 | 95.9% | 102% | 109% | 92.6% | 97.9% | 107% | 87.6% | 106%
8 | CCN(CC)c1cc(C)c(Cc2c(OC)ccc3ccccc23)cc1C | 94.4% | 93.4% | 91.2% | 73.1% | 95.6% | 99.4% | 93.1% | 96.6% | 102% | 79.7% | 85.5 | 96.8% | 102% | 96.9% | 83.4% | 88.6% | 106% | 81% | 103%
9 | C=CCOC(=O)C1=C(C)NC2=C(C(=O)CCC2)C1c1ccc(F)cc1 (centres undefined) | 101% | 102% | 92.1% | 76.1% | 111% | 89.6% | 84.7% | 99.3% | 98.1% | 93.6% | 92.2 | 97% | 98% | 98.7% | 86.6% | 99.2% | 109% | 88.4% | 101%
10 | Clc1ccc(C2=NN[C@H](c3cn(-c4ccccc4)nc3-c3ccccc3)C2)cc1 | 91.4% | 35.3% | 51.2% | 105% | 99.2% | 53.1% | 19.6% | 91% | 78.3% | 77.9% | 104 | 33.6% | 83.6% | 68.1% | 61.6% | 79.5% | 58.6% | 74.2% | 55.9%
11 | CCCCCCCCCCCCCCCCCC(=O)[O][Sn]([CH2]CCC)([CH2]CCC)[CH2]CCC | -60.7% (active) | -40.1% (active) | -47.2% (active) | -92.4% (active) | -93.6% (active) | -96.8% (active) | -86.5% (active) | -98% (active) | 1.06% (active) | 4.55% (active) | 15.8 | -57% (active) | -71.1% (active) | -98% (active) | -96.2% (active) | -88.7% (active) | -100% (active) | -8.64% (active) | -86.6% (active)
12 | CCOC(=O)N1C2CCC(C2)N1C(=O)OCC | 99% | 113% | 105% | 95.6% | 94.7% | 106% | 106% | 115% | 100% | 93% | 101 | 101% | 100% | 95.3% | 104% | 108% | 113% | 111% | 108%
13 | c1ccc2oc(-c3cnc4nonc4n3)cc2c1 | 95% | 71.2% | 93% | 63.1% | 132% | 82.3% | 86.8% | 103% | 95.8% | 97.2% | 106 | 93.6% | 104% | 106% | 84.8% | 87.2% | 108% | 89.2% | 92.4%
14 | O=c1c2cc(Br)cc(Br)c2nc(-c2ccc(Cl)cc2)n1/N=C\c1ccccc1F | 78.4% | 63.7% | 58.2% | 21.6% | 33.1% | 26.4% | 27% | 85.6% | 71.7% | 74% | 81 | 47% | 64.8% | -9.05% (active) | 49.6% | 39.1% | 56.4% | 60.8% | 53.7%
15 | CCCCSc1ncnc2c1ncn2C1CCCCO1 (centres undefined) | 104% | 115% | 103% | 91.2% | 109% | 110% | 110% | 94.6% | 99.6% | 96.9% | 90.5 | 105% | 99.1% | 108% | 106% | 106% | 109% | 110% | 102%
16 | O=C(c1ccccc1)C1OC1C(=O)c1ccccc1 (centres undefined) | 34% | 81.3% | 28.2% | 60.1% | 36.9% | 33.1% | 14.6% | 95.6% | 12.1% | 45.6% | 14.3 | 25.4% | 30.2% | 60.1% | 54.3% | 24.6% | 35.2% | 54.2% | -18.5% (active)
